Bioassay records as filed in PubChem.
Only a selection was taken, and hits are over-represented in it overall.
Pf Dd2 inh – inhibitors of Plasmodium falciparum Dd2 growth; Potency, µM (titrated, usually from 28.9 µM), for the others: top-dose activity, negative = inhibition, most hits filed as inhibitors; AID 1347417; P. falciparum Dd2 growth, SYBR Green, 72 h; 120,000 tested, 4.3% active; active = well fitted inhibition curve with a large enough effect;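 note: plate controls were DMSO vehicle for no effect and reference drug for full effect; nearly all actives have a fitted effect of over 65% in size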
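Readout: SYBR Green fluorescence, 485 nm excitation, 535 nm emission, after ~16 h lysis at 37C. Before that, Dd2-infected red cells (2.5% hematocrit) grew 72 h with compound, 29 uM top final concentration.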
The depositor's hits bear a star; i = inactive; [ ] = another dose, or the depositor's remark. Potency is the fitted concentration of half-maximal effect.

SMILES	Pf Dd2 inh
CCN(CC)c1ccc(C(=O)Nc2ccc3nc(N(CC)CC)cc(C)c3c2)cc1	-18%
O=C(c1cnccn1)N1CCC(N2C(=O)C(O)C23CCCCC3)CC1 (centres undefined)	1%
FC(F)(F)c1ccc(-c2noc(-c3ncn4c3COC(c3ccccc3Cl)C4)n2)cc1 (centres undefined)	-12%
COc1ccc(NC(=O)N2[C@H]3CC[C@@H]2c2cncnc2C3)c(C)c1	20%
COc1cc(F)ccc1-c1cc(-c2c(C)noc2C)c2cncn2c1	3.5µM*
CCCN1CCCC12Cc1ccccc1CN(C(=O)CNC(C)=O)C2 (centres undefined)	9%
O=C(c1cccc(F)c1)N1CCCC(Cc2noc(-c3ccccc3)n2)C1 (centres undefined)	27%
Cn1cc(CN(C(=O)C2CCC(=O)N(Cc3cccc(F)c3)C2)C2CC2)cn1 (centres undefined)	11%
CCC(=O)N1CCc2cc(Br)cc(S(=O)(=O)N3CCCC(C(=O)Nc4ccc(OC)cc4OC)C3)c21 (centres undefined)	19%
COc1ccccc1C(=O)N1CCC2CC(=O)NCCC2C1 (centres undefined)	8%
CCOc1ccccc1C(=O)Nc1ccc2nc3c(c(Nc4ccc(OC)c(OC)c4)c2c1)CCCC3	1.1µM*
CC(=O)N1CCN(C(=O)c2cnc3cc(C)nn3c2)CC1	0%[44.1 µM]
COc1ccc(NC(=O)C2CCN(C(=O)c3nnn4c3COC(c3ccc(C)cc3)C4)CC2)cc1 (centres undefined)	i
CCOC(=O)N1CCc2c(sc3c2c(=O)n(-c2ccc(Cl)cc2)c(=O)n3CC(=O)Nc2ccccc2)C1	8.9µM*
COC(=O)c1ccc(NC(=O)CC2Nc3cc(C)c(C)cc3NC2=O)cc1 (centres undefined)	4µM*
Cc1ccc(NC(=O)c2cc(S(=O)(=O)NCCc3ccc(Cl)cc3)ccc2F)cc1	i
COc1cccc(CN2C(=O)OC3(CCN(Cc4ccccc4OC)CC3)C2(C)c2cccnc2)c1 (centres undefined)	1.1µM*
Cc1ccc(NC(=O)c2nc(S(C)(=O)=O)ncc2N(Cc2ccco2)Cc2cccs2)c(C)c1	-8%
O=C1[C@@H]2C[C@@H](O)CN2C2(CN(Cc3cccc(OC(F)(F)F)c3)C2)C(=O)N1Cc1ccccc1F	i
CCn1cnnc1CC1CCCN(C(=O)Nc2ccc(C(=O)OC)cc2)C1 (centres undefined)	i
CCCc1nc(C(=O)N(C)Cc2cnn(-c3ccccc3C)c2)cs1	2%
CCCN(CCO)C(=O)CC1C(=O)NCCN1C1Cc2ccccc2C1 (centres undefined)	-15%
Cc1ccc(-c2cc(C3CCN(C(=O)c4ccncc4)CC3)[nH]n2)cc1	45%[5.79 µM]
COc1ccccc1-c1cc(C(=O)NCc2cccnc2)nn2cccc12	-12%
COc1cccc(Nc2sc(C(=O)c3ccc(F)cc3)c(N)c2C(=O)NCc2ccc(C)cc2)c1	10µM*
SMILES	Pf Dd2 inh
CCCC(=O)N1CCc2cc(OC)c(OC)cc2C1COc1ccc2c(C)cc(=O)oc2c1 (centres undefined)	7.1µM*
O=C(O)C1(CC2CC2)CCCN(Cc2ncccn2)C1 (centres undefined)	-3%
Cc1noc([C@@H]2CN(S(=O)(=O)c3ccc4c(c3)OCCO4)C[C@H]2C(N)=O)n1	-9%
COc1ccc(OC)c(CCNC(=O)c2cnn(-c3ccc(C)cc3C)c2C2CCN(C(=O)OC(C)(C)C)CC2)c1	-12%
O=C1CCN(S(=O)(=O)c2ccccc2)CCCN(Cc2ccc3cc[nH]c3c2)CCN1	5µM*
O=C(NCCc1ccccc1)C1CCCN(C2CCN(Cc3ccncc3)CC2)C1 (centres undefined)	10µM*
CCOC(=O)c1cc(S(=O)(=O)NCc2ccc(F)cc2)[nH]n1	i
COc1cc(NC(=O)NC(C)c2c(-n3cccc3)sc3c2CCCC3)cc(OC)c1OC (centres undefined)	-17%
Cn1c(=O)c2c(-c3ccccc3Cl)n(Cc3ccc(Cl)cc3)cc2n(C)c1=O	-24%
Cc1ccc(CN2CCCCCCN(C)C(=O)[C@@H]3CCC[C@@H]32)s1	6.3µM*
CCOC(=O)C1CCCN(C(=O)c2cc3c(Cl)nc4ccccc4c3s2)C1 (centres undefined)	-16%
CN(C)C[C@@H]1CN(c2ncccn2)C[C@H]1NC(=O)c1cnco1	13%
O=C(NCc1ccoc1)c1ccc2nc(-c3ccc(F)cc3)cn2c1	-8%
CCn1cc(CN2CCC([C@@H]3CNC[C@H]3CO)CC2)c(C)n1	55%
CC(C)Cc1cc(CC2(NC3CCOCC3)COC2)no1	19%[44.1 µM]
O=C1CN(Cc2ccccc2)CCN1c1ccc(Cl)nn1	1%[44.1 µM]
COc1ccc(C(=O)N2CCC3(CC2)COc2ccccc2CN3)cc1	1.4µM*
CC(C)(C)NC(=O)N1CCC(Oc2ncccc2C(=O)N2CCOCC2)C1 (centres undefined)	i
CCc1ccc(-c2cn3c(n2)sc2cc(C(=O)NC4CCCCC4)ccc23)cc1	i
COc1cccc(CC(=O)N2CCCC(c3noc(COc4ccccc4F)n3)C2)c1 (centres undefined)	i
CCC(=O)N1CCc2cc(Br)cc(S(=O)(=O)N3CCN(c4cc(C)ccc4C)CC3)c21	5%
CN1CCN(C(=O)CC[C@H]2CNC(=O)[C@@H]3[C@@H](CCN3C3CCOCC3)N2C)CC1	1%[44.1 µM]
CCc1ccc(C(=O)N2CCC3(CC2)OCC(C(=O)NC2CC2)N3C(=O)c2cccc(C)c2)cc1 (centres undefined)	i
O=C(Cc1cccs1)N1CCC(Oc2ncccc2C(=O)N2CCCCC2)C1 (centres undefined)	i
CN1CCC2(CC1)CN(C(=O)c1cncc(Br)c1)Cc1ccccc1O2	-3%
SMILES	Pf Dd2 inh
CC(=O)N1CCN([C@H]2[C@@H]3OC[C@@H](O3)[C@@H](NCc3ccco3)[C@@H]2O)CC1	-9%[44.1 µM]
O=C(COc1ccccc1)N1CCC(Oc2cnc3c(ccn3-c3cncnc3)c2)CC1	-18%[44.1 µM]
CCc1ccc(CN2CCCC(CO)(Cc3ccc(F)cc3F)C2)cc1 (centres undefined)	-2%
CCC1CCCCN1CCCNC(=O)c1c(O)nc2ccccn2c1=O (centres undefined)	-5%
CS(=O)(=O)N1CCCC(c2nc(-c3cccnc3)no2)CCNC(=O)CC1 (centres undefined)	-12%
CN(C)c1ccc(CNC(=O)C2CCN(Cc3cc4ccccc4n3Cc3ccccc3)CC2)cc1	11µM*
CC(=O)Nc1ccc(CN2CCOC[C@H]2c2ncc(-c3ccc(F)cc3F)[nH]2)cc1	i
CN(C)c1ccc(C(=O)Nc2ccc(-c3nc4ccccc4o3)cc2)cc1	-25%
C=CCC1(C(=O)O)CCCN(Cc2cnc(NCc3ccccc3)nc2)C1 (centres undefined)	7%
Cc1oc(C(C)C)cc1C(=O)N1CCC2(CC1)C(C(=O)O)CC(=O)N2C (centres undefined)	11%
Cc1nonc1CC(=O)N1C[C@H](O)[C@@H](N2CCC(O)CC2)C1	-6%
COCCCNc1ncnc2sc3c(c12)CCN(Cc1cccnc1)C3	5µM*
Cc1ccc(NC(=O)c2cc(S(=O)(=O)NC3CCCCCC3)ccc2F)cc1F	4.5µM*
Cc1ccc(NC(=O)N2CCC3(CC2)Oc2ccccc2C(=O)N3Cc2ccc(F)cc2)cc1	11µM*
CC(=O)N1CCN([C@H]2[C@@H]3OC[C@@H](O3)[C@@H](NCc3ccc4c(c3)OCO4)[C@@H]2O)CC1	-3%[44.1 µM]
COC[C@@H]1CN(Cc2ccc(OC)c(C)c2)C[C@H]1C(=O)NC1CC1	-2%
Cc1ccccc1Nc1nnc(-c2ccc(C)c(S(=O)(=O)NCC3CCCO3)c2)c2ccccc12 (centres undefined)	5.6µM*
Cn1cc(S(=O)(=O)N2CCCC2)cc1C(=O)Nc1ccc(F)cc1F	-3%
C[S+](=O)([O-])c1ccc(-c2nc(C(=O)N3CCN(c4ncccn4)CC3)n3ccccc23)cc1	7.1µM*
O=C1C2=C(Nc3ccccc3SC2c2ccc(Cl)c(Cl)c2)c2ccccc21 (centres undefined)	3.5µM*
